The list is not random: actives were taken first. Their share in the collection is about 2.6%.
Jurkat NFkB inh: inhibitors of the PMA/ionomycin-induced NF-kB reporter in Jurkat cells; PMA/ionomycin-induced NF-kB luciferase reporter, luminescence; inhibition, % at 4 µM; 330,000 compounds, 0.53% hits; AID 435003; in the data active means inhibition above about 50%
TAG inh: reduces triacylglycerol accumulation in H9c2 cells; Nile Red lipid (TAG) fluorescence; cells loaded with 200 µM oleic acid; inhibition, % at 12.5 µM; 230,000 compounds, 0.66% hits;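 active means pattern-corrected inhibition of lipid staining of at least 50% with the nuclear-stain viability signal not falling by more than 50%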;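 further: 0% = DMSO wells and 100% = triacsin C control wells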
Gli-Sufu antag: antagonists of Gli-Sufu signaling; Sufu-KO-LIGHT fibroblasts, Gli luciferase reporter luminescence; inhibition, % at 5 µM; 340,000 compounds, 0.74% hits; AID 588413;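 active means inhibition above about 55%, limit read from the data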;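 further: 0% = DMSO-treated cells and 100% = wells with medium but no cells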
NR2F2 inh: NR2F2 (human) inhibition, primary screen; P24468; inhibition, % at 8.6 µM; 370,000 compounds, 0.7% hits; HEK293T NGFI-A luciferase reporter, luminescence;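 active means inhibition above a per-plate cutoff, mean inhibition of test wells between control levels plus 3 SD, cut at about 38% in these data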;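 further: cells cotransfected with COUP-TFII expression vector driving the NGFI-A reporter; 0% = median of COUP-TF2 test wells and 100% = reporter-only cells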
Target sequence (P24468 whole entry, looked up): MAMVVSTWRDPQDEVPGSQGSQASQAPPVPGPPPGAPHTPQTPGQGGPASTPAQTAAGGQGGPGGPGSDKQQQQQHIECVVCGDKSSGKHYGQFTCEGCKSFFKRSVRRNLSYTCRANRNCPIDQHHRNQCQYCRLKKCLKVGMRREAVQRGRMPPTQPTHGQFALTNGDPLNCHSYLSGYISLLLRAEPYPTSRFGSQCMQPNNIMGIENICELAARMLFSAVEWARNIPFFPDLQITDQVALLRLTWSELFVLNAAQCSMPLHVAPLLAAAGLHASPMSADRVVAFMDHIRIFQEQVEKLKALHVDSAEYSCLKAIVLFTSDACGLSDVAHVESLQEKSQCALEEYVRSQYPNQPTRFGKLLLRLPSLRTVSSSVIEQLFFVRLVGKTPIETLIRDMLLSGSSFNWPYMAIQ
697 NFkB inh: lowers PMA/ionomycin-induced NF-kB signal in 697 B cells; 697 B-cell NF-kB luciferase reporter, 16 h; inhibition, % at 4 µM; 330,000 compounds, 0.33% hits; in the data active means inhibition above about 35%
Cardio protect: myocardial damage modulation in H9c2 cells; H9c2 cardiomyocytes, H2O2 injury protection, ATPLite, 2 h; protection from H2O2 cell death, % at 20 µM; 360,000 compounds, 0.63% hits; AID 588492;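 active means compounds giving at least 50% protection of heart cells from peroxide-induced death in the single-dose screen, raw or plate-pattern-corrected value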;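 further: 0% = DMSO wells with peroxide and 100% = DMSO wells without peroxide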
* = called active by the depositor; · = not tested or not shown.

SMILES	Jurkat NFkB inh	TAG inh	Gli-Sufu antag	NR2F2 inh	697 NFkB inh	Cardio protect
CCOC(=O)COc1cccc(C2NC(=O)c3ccccc3O2)c1 (stereo not drawn)	3	3	-5	19	2	83*
O=C(c1ccc(-c2nc3ccccc3s2)o1)N1CCN(c2ccccc2O)CC1	-42	15	7	-34	-28	52*
COc1ccc(C2CC(c3cccs3)n3nc(N)nc3N2)cc1 (stereo not drawn)	-12	18	-13	20	5	62*
COc1ccc(NCc2cc3cc(OC)ccc3[nH]c2=O)cc1	7	·	-23	14	-23	99*
CCOC(=O)C(C)/C(C)=N/NC(=O)c1cc2ccccc2cc1O (stereo not drawn)	10	6	-12	-3	4	61*
O=C(Nc1ccc2nc(-c3ccco3)c(-c3ccco3)nc2c1)N1CCN(c2ccccn2)CC1	5	·	0	4	-60	117*
COc1ccc(C(=O)NNC(=O)CCC(=O)Nc2ccc(C)cc2C)cc1	14	·	4	-19	3	-3
CC[C@@H](C)[C@H](CN[C@H](CNC)C(C)C)NC[C@@H](C)c1ccc(CC(C)C)cc1	0	127*	11	-15	10	-12
COc1cc(NC(=O)c2c(OC)cccc2OC)ccc1NC(=O)c1cc2ccccc2o1	-63	·	-45	13	-57	54*
COC(=O)[C@]12C[C@H](CC(=O)N3CCN(C(=O)C4CC4)CC3)C(=O)N(CCc3ccc(OC)c(OC)c3)C1=C[C@H](C(C)(C)C)O[C@@H]2C	·	·	·	6	·	·
Cc1ccc2c(c1)C1CS(=O)(=O)N(Cc3ccccc3)C(=O)N1C2 (stereo not drawn)	·	·	·	-34	·	·
O=C(NC1CC1)c1sc2ccccc2c1Cl	-21	·	-32	-22	-34	-2
COc1cc(OC)cc(-c2oc3cccnc3c2C#CCCO)c1	-6	-5	2	3	-16	56*
CS(=O)(=O)N(Cc1ccc(C(=O)NCCSc2ccccn2)cc1)c1ccccc1	-4	·	39	-26	-20	62*
O=C(c1ccc(F)cc1Cl)N1CCCC(c2nc(-c3cccs3)no2)C1 (stereo not drawn)	·	·	·	-3	·	·
N#Cc1c(-c2ccco2)cc(C2CC2)nc1N	0	·	0	-17	15	24
COc1ccccc1C(c1nnnn1Cc1ccccc1)N1CCN(C2CCCC2)CC1 (stereo not drawn)	4	7	3	5	5	15
COc1ccc(C(CC(=O)N2CCN(c3ccccc3)CC2)c2c(OC)cc(OC)c3ccc(=O)oc23)cc1 (stereo not drawn)	0	-13	30	0	11	51*
c1ccc2c(c1)CCN(c1nc3ccccc3n3cnnc13)C2	-7	12	-25	-41	-7	58*
CCc1noc(C)c1C(=O)OCC(=O)Nc1c(F)cccc1F	3	-1	1	-18	11	-2
N#C/C(=C\c1ccc(O)c(O)c1)C(=O)Nc1cccc2ncccc12	11	·	-14	-7	3	55*
CCCCN1CCN(C(=O)c2ccc(CNC(=O)c3cccc(Br)c3)cc2)CC1	·	·	·	5	·	·
COc1ccc(-c2sc3cc4c(cc3c2C#CC2(N)CCCCC2)OCO4)cc1	2	59*	-46	1	-30	-12
COc1ccc(C)cc1Nc1n[n+](-c2ccccc2)c(-c2ccc(N(C)C)cc2)s1	-12	·	61*	2	-33	-10
Cc1cc(-c2ccccc2)nc(N/N=C/c2ccc([N+](=O)[O-])cc2)n1	0	·	7	2	-33	53*
SMILES	Jurkat NFkB inh	TAG inh	Gli-Sufu antag	NR2F2 inh	697 NFkB inh	Cardio protect
N#CC(c1ccccc1)c1ccc2c(C(F)(F)F)cc(C(F)(F)F)nc2n1 (stereo not drawn)	7	8	3	6	-3	-36
Cc1ccc(C(=O)C(c2ccccc2)N2Cc3ccccc3C2=N)cc1 (stereo not drawn)	2	-14	56*	·	-20	-15
Cc1ccc(NC(=O)NNS(=O)(=O)c2ccc(Br)cc2)cc1	-7	13	-24	11	-3	10
CCCCN(C)C(=O)CSc1nnc(-c2cc(OC)c(OC)c(OC)c2)o1	·	·	·	-13	·	·
CNC(=S)N/N=C(\C)c1ccc(Cl)c(Cl)c1	-7	9	-4	-14	-14	10
Oc1ccc(Nc2ccccc2F)c2cccnc12	·	·	·	27	·	·
COc1ccc(C(=O)CC(=O)c2ccccc2O)cc1	-84	-6	-39	-18	-105	11
CC(Oc1cccc(Cl)c1)C(=O)Nc1nc(-c2ccccn2)cs1 (stereo not drawn)	19	-17	-10	15	-9	50*
COc1ccccc1N1CCN(CC(=O)c2c(C)[nH]c3ccccc23)CC1	16	·	-6	8	16	10
Cc1ccccc1S(=O)(=O)N1CCCc2nc(C)c(C)cc21	·	·	·	1	·	·
COc1cc(/C=N/NC(=O)c2cccnc2)ccc1OCC(=O)Nc1ccccc1Cl	-60	9	-10	12	7	51*
COc1ccc(-c2nnn(Cc3ccccc3F)n2)cc1	-104	-6	3	-33	-144	-8
O=C(NCCCn1ccnc1)c1ccc(S(=O)(=O)N2CCCCCC2)cc1	-15	-27	2	8	-20	-4
CCOC(=O)c1cccc(NC(=O)CN(C)S(=O)(=O)c2ccco2)c1	·	·	·	-9	·	·
COc1ccc(NC(=O)Cc2ccc(Cl)c(Cl)c2)cn1	2	5	-12	10	-5	-13
CNc1cc([N+](=O)[O-])ccc1N/C=C/C(=O)c1cccs1	-11	4	24	-12	1	7
COC(=O)C1=C(C)N(Cc2ccccc2C(F)(F)F)C(=NCc2ccccc2C(F)(F)F)NC1c1ccc(Cl)cc1 (stereo not drawn)	·	·	·	-9	·	·
C#CCN1CC(N(C)CCOC(=O)CCCc2ccccc2)CS1(=O)=O (stereo not drawn)	·	·	·	-6	·	·
CS(=O)(=O)c1ccc2nc(NC(=O)c3ccco3)sc2c1	-56	-2	-66	-34	-103	-26
C=CCC[C@@H](Cc1ccc(F)cc1)C(=O)OC[C@@H](Cc1c[nH]c2ccccc12)NC(=O)[C@@H](CC=C)CC(=O)NCCO	-1	5	-4	0	-4	50
Cc1cc(C)cc(NC(=O)[C@H](Cc2c[nH]c3ccccc23)NC(=O)[C@@H]2Cc3ccccc3CN2)c1	-10	·	-25	1	-17	-4
O=C(CN(C(=O)Cn1nnc(-c2cccs2)n1)c1cnc2ccccc2c1)NCC1CCCO1 (stereo not drawn)	-8	·	-2	-6	-15	83*
C=CCOC(=O)COc1ccc2c3c(c(=O)oc2c1)CCCC3	·	-4	·	10	·	87*
